# SARS PLpro yeast – qHTS of Yeast-based Assay for SARS-CoV PLP; S. cerevisiae expressing SARS-CoV PLpro, growth rescue; Potency, µM (top dose mostly 32.9 µM), for inactives: at the top dose activity, positive = growth rescue, usual class: activators; hit rate 0.19% among 330,000; AID 485353, 2010; calls by dose curve; note: potency is the fitted concentration of half-maximal effect; 0% is about no effect; nearly all actives have a fitted effect of over 55% in size
# CHX counter-1 – Cycloheximide Counterscreen for Small Molecule Inhibitors of Shiga Toxin. cell reporter, cycloheximide protein synthesis inhibition counterscreen. max response, %. hit rate 12% among 300,000. AID 2314, 2010; in the data active = max response mostly above about 13%, no sharp cut-off; inactive = mostly below about 14%; note: read at 38.3 µM for the half of the compounds with a filed dose; 0% is about no effect
# Pf growth 48h – Primary qHTS for delayed death inhibitors of the malarial parasite plastid, 48 hour incubation. P. falciparum luciferase growth in erythrocytes, 48 h. Potency, µM (series often up to 28.7 µM), without a hit: top-dose activity change, negative = inhibition, usual class: inhibitors. hit rate 5.9% among 310,000. AID 504832, 2011; note: potency is the fitted concentration of half-maximal effect; % is set by controls: 0 for no effect and ±100 for the full control effect
#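 In quantitative HTS format, infected erythrocytes bearing luciferase-reporter parasites were treated for a single generation at 37 C. Luminescence after adding detection reagent served as the growth measure.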
# AMA1 RON2 block – qHTS for Inhibitors of AMA1-RON; Towards Development of Antimalarial Drug Lead: Primary Screen. Potency, µM (titrated, usually from 58.2 µM), inactives show top-dose activity change, negative = inhibition, hits mostly inhibitors. AlphaScreen AMA1-biotinylated RON2 peptide binding. Plasmodium falciparum AMA1 (3D7) - RON2 peptide interaction. hit rate 0.2% among 360,000;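 note: potency is the fitted concentration of half-maximal effect; 0% = vehicle wells and -100% = peptide control; nearly all actives have a fitted effect of over 45% in size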
#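 AMA1 (3D7) with his tag at 25 nM final met compounds first, then biotinylated RON2 peptide at 25 nM; detection used donor plus acceptor beads, 10 µg/mL apiece, read by AlphaScreen after 30 min at room temperature.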
# Shiga inhibitor – A qHTS for Small Molecule Inhibitors of Shiga Toxin. Vero cells, Shiga toxin protein synthesis inhibition reporter. inhibition, % at 38.7 µM. hit rate 9.2% among 290,000. AID 2315, 2010; in the data active = inhibition mostly above about 28%, no sharp cut-off; inactive = mostly below about 43%; note: 0% is about no effect
# Pf growth 96h – Primary qHTS for delayed death inhibitors of the malarial parasite plastid, 96 hour incubation; P. falciparum luciferase reporter growth, 96 h; Potency, µM (top dose mostly 28.7 µM), for the others: at the highest dose activity change, negative = inhibition, hits mostly inhibitors; hit rate 6.9% among 320,000; note: potency is the fitted concentration of half-maximal effect; % is set by controls: 0 for no effect and ±100 for the full control effect
#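 Plates of compound plus infected erythrocytes (2% hematocrit, 0.05% parasitemia final) incubate 96 hours, 37 C, 5% CO2. Detection reagent added; reduced luminescence from the parasites' luciferase reporter flags inhibition.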
# CHX counter-2 – Cycloheximide Counterscreen for Small Molecule Inhibitors of Shiga Toxin (Confirmatory) | hit rate 3% among 510 | shares compounds with Shiga inhibitor | Cycloheximide counterscreen, protein synthesis reporter, Shiga toxin assay | AID 2318, 2010 | Potency, µM (top dose mostly 38.3 µM), without a hit: at the highest dose activity (activation), most hits filed as activators; calls by dose curve; note: potency is the fitted concentration of half-maximal effect; 0% is about no effect
# * = called active by the depositor; ? = inconclusive; . = no result shown; [ ] = another dose, or the depositor's remark. The list is not random: actives were taken first. Their share in the collection is about 19%. Unless noted, calls come from the whole dose curve; as a rule, active = well fitted curve in the direction sought with a large enough effect; inconclusive = small, poorly fitted or top-dose-only effect, or another doubt; inactive = no such curve, though single readings can be large; an effect the other way counts as inactive or inconclusive.
SMILES,SARS PLpro yeast,CHX counter-1,Pf growth 48h,AMA1 RON2 block,Shiga inhibitor,Pf growth 96h,CHX counter-2
O=C(Nc1cccc(-c2nc3ccccc3[nH]2)c1)c1ccccn1,-25%,14,3%,7%,19,-9%,.
CON(C)S(=O)(=O)c1cccc(C(=O)NC2CCSc3ccccc32)c1 (stereo not drawn),2%,4,-27%,-15%,77*,-28%,-4%
O=C(CNC(=O)c1cccs1)Nc1ccncc1,-4%,.,7%,-23%,.,2%,.
CC(=O)N/C(=C\c1ccccc1)C(=O)Nc1ccccc1C,0%,8,-8%,0%,52*,107%,2%
COc1ccccc1NC(=O)c1ccc(NC(=O)c2ccco2)cc1,0%,6,?,5%,43*,-1%,3%
CCCn1c(C)cc(/C=C(\C#N)C(=O)OCC(=O)Nc2ccc(OC)c(Cl)c2)c1C,-3%,12,7%,-18%,61*,?,4%
COc1cccc(Nc2nc(NCCO)c3ccccc3n2)c1,-10%,10,.,-18%,50*,-11%,1%
Oc1[nH]c2ccc(Br)cc2c1N=Nc1ccc(F)cc1,-2%,14,35%,6%,45,43%,.
COc1ccc(N2C(=O)CCC(C(=O)c3ccccc3)=C2C)cc1,7%,-3,-4%,-4%,18,-14%,.
Cc1ccccc1S(=O)(=O)Oc1cccc2c(O)cccc12,-12%,11,6%,0%,29,-11%,.
Cc1c(C(=O)Nc2ccc(-c3nnc4n3CCCCC4)cc2)oc2ccc(Br)cc12,-8%,-4,25%,-10%,14*,11%,?
OCCCNc1ncnc2scc(-c3ccc(Cl)cc3)c12,-2%,-1,-21%,0%,-15,-18%,.
CCCCOC(=O)c1ccc(N=Nc2c(C)c(C#N)c(O)[nH]c2=O)cc1,3%,8,42%,-1%,47*,48%,?
O=S(=O)(NC1CCSc2ccccc21)c1ccc(Cl)nc1 (stereo not drawn),-3%,9,-4%,-8%,19,-29%,.
CCc1ccc(CN2C(=O)c3ccccc3C2C(=O)NC(C)CC)cc1 (stereo not drawn),3%,-4,-1%[0.00184 µM],0%,-5,-7%,.
COc1ccc(/C=C/C(=O)NC(=S)Nc2ccccc2)cc1OC,1%,5,15%,22%,18,16%,.
O=C(COc1ccccc1)Nc1nc2cc3c(cc2s1)OCO3,.,.,.,4%,.,.,.
CC(C)(C)c1cc(CCC(=O)N2CCC2)cc(C(C)(C)C)c1O,-8%,14,26%,0%,14*,24%,5%
COc1cc2c3c(c1)C1(C(=O)N3C(C)(C)C=C2C)C(C#N)=C(N)Oc2cc(O)ccc21 (stereo not drawn),.,1,?,-4%,11,.,.
Cc1cc2n(n1)SC(Nc1cc(Cl)ccc1Cl)N2 (stereo not drawn),-10%,17,-21%,59%,35*,-21%,1%
Cn1c(CSc2ncn[nH]2)nc2ccccc21,-6%,9,-1%,0%,14,-10%,.
CC(=O)c1ccc2noc(-c3ccc(F)cc3)c2c1,-2%,13,4%,30%,52*,-10%,2%
NC(=O)Cc1ccc(C(=O)c2ccccc2F)s1,0%,15,11%,-4%,38*,60%,0%
O=C(NCCN1CCOCC1)C(=O)NCC1OCCN1S(=O)(=O)c1ccccc1 (stereo not drawn),-3%,9,3%,45%,12*,?,-1%
COc1ccccc1NC(=O)CSc1nnc(-c2ccco2)n1Cc1ccco1,3%,-4,-25%,-7%,63*,?,3%
Cc1cc(C)c2nc(-c3ccccn3)cc(C(=O)NCc3ccco3)c2c1,.,17,-2%,-1%,10*,1%,?
